From PubChem BioAssay (NCATS)
“And” between values parts separate entries of the source, which are not always exact repeats. Equal values may be shown once. Results filed as inconclusive are left out. Entries that show only a call come without a potency. Unmarked numbers belong to inactive results. The source made the active and inactive calls. Calls come from the whole dose curve; as a rule, active = well fitted inhibition curve with a large enough effect; inconclusive = small, poorly fitted or top-dose-only effect; inactive = flat fitted curve, though single readings scatter.

What was measured:
[1] = molecular target: Calcium and integrin-binding protein 1 (Homo sapiens) (UniProt Q99828); test: Primary qHTS for Identification of Calcium Integrin Binding Protein 1 (CIB1) Competitor (AID 1508620); conditions: CIB1-GST / FITC-alphaIIb peptide fluorescence polarization; series mostly up to 114 µM;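 note: GST tagged CIB1 binding a fluorescein labelled alphaIIb integrin peptide tracer; top concentration of the series differs between compounds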
How it was run: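 Fluorescence polarization competition: GST-tagged CIB1 (1 uM final) preincubated with compound 15 min at room temperature, then FITC-labelled alphaIIb peptide (100 nM final) added. After 15 min at room temperature, polarization read at Ex 480/Em 540.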

[2] = Primary qHTS for inhibitors of nuclear receptor binding SET domain protein 2 (NSD2) in an isogenic RCH-ACV NSD2 p.E1099K mutant (9B) (AID 1645876); conditions: RCH-ACV (leukaemia line) NSD2 E1099K (9B) viability, CellTiter-Glo, 72 h; series mostly up to 44.9 µM; note: nearly all actives have a fitted effect of over 70% in size; note: potency is the fitted concentration of half-maximal effect

Chain of Calcium and integrin-binding protein 1 (Homo sapiens) (Q99828 whole entry, looked up): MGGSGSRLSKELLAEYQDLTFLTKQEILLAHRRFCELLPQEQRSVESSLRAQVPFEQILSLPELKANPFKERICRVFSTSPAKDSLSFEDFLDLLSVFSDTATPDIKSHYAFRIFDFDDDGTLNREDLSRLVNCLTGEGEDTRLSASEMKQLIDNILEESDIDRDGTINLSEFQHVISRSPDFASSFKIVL

SMILES | Potency [1] | Potency [2] | activity change, negative = inhibition [1] | activity change, negative = viability loss [2]
C=CC(C)(CC/C=C(\C)C(=O)OC)OC1OC(COC(=O)CC(C)(O)CC(=O)O)C(OC2OC(CO)C(O)C(O)C2O)C(O)C1O (configuration not stated) | inactive | inactive | – | –
COC(=O)C1=CO[C@@H](O[C@@H]2O[C@H](CO)[C@@H](O)[C@H](O)[C@H]2O)[C@H]2[C@@H]1C=C[C@@]21C=C([C@H](C)O)C(=O)O1 | inactive | inactive | – | –
O=C1CCC=CC1(O)C(=O)OCc1ccccc1O[C@@H]1O[C@H](CO)[C@@H](O)[C@H](O)[C@H]1O (some centres not stated) | inactive | 12.6 µM (active) | – | –
CC[C@H](NC(=O)[C@H](CS(=O)(=O)CC1CC1)N[C@@H](c1ccc(F)cc1)C(F)(F)F)C(=O)C(=O)NC1CC1 | inactive | inactive | – | –
CC1CC(C(O)C(C)(C)O)OC2CC3(C)C4(C)CCC5C(C)(C)C(=O)CCC5(C)C4CCC3(O)C12O (configuration not stated) | inactive | inactive | – | –
C[C@@H]1O[C@@H](O[C@H]2[C@H](OC(=O)[C@]34CCC(C)(C)C[C@H]3C3=CCC5[C@@]6(C)C[C@H](O)[C@H](O[C@@H]7O[C@H](CO)[C@@H](O)[C@H](O)[C@H]7O)[C@@](C)(CO)C6[C@H](O)C[C@@]5(C)[C@]3(C)CC4)OC[C@H](O)[C@@H]2O)[C@H](O)[C@H](O)[C@H]1O[C@@H]1OC[C@@H](O)[C@H](O[C@@H]2OC[C@](O)(CO)[C@H]2O)[C@H]1O (some centres not stated) | – | – | 3.34% [at 12.4 µM] | -10.4% [at 9.23 µM]
CC1=CC(=O)CC(C)(CO)C1(O)/C=C/C(C)O[C@@H]1O[C@H](CO)[C@@H](O)[C@H](O)[C@H]1O (some centres not stated) | inactive | inactive | – | –
O=C(O[C@H]1[C@@H]2C[C@@H]3OC[C@](O)([C@@H]1Cl)[C@H]2C(O[C@@H]1O[C@H](CO)[C@@H](O)[C@H](O)[C@H]1O)O3)c1ccc(O)c(O)c1 (some centres not stated) | inactive | inactive | – | –
CC(O)/C=C/C1OC(=O)CC1Nc1ccc(C(=O)O)cc1 (configuration not stated) | inactive | inactive | – | –
COc1ccc(/C=C/C(=O)O[C@@H]2[C@@H](O)[C@H](C)O[C@@H](O[C@H]3[C@@H]4C=CO[C@@H](O[C@H]5O[C@@H](CO)[C@H](O)[C@@H](O)[C@@H]5O)[C@@H]4[C@@]4(CO)O[C@@H]34)[C@@H]2OC(C)=O)cc1 | inactive | inactive | – | –
C=C[C@]1(C)C=C2CCC3C(C)(CCC[C@@]3(C)C(=O)O)C2CC1 (some centres not stated) | inactive | inactive | – | –
Nc1nc2c(c(=O)[nH]1)C[C@@H](CCc1ccc(C(=O)N[C@@H](CCC(=O)O)C(=O)O)cc1)CN2 | inactive | 0.0115 µM (active) | – | –
COC(=O)CCc1cc2ccoc2c(OC)c1O[C@@H]1O[C@H](CO)[C@@H](O)[C@H](O)[C@H]1O | inactive | inactive | – | –
CC1(C)CC[C@]2(C(=O)O[C@@H]3O[C@H](CO)[C@@H](O)[C@H](O)[C@H]3O)CC[C@]3(C)C(=CCC4[C@@]5(C)CC[C@H](O[C@@H]6O[C@H](C(=O)O)[C@@H](O)[C@H](O[C@@H]7O[C@H](CO)[C@H](O)[C@H](O)[C@H]7O)[C@H]6O)C(C)(C)C5CC[C@]43C)C2C1 (some centres not stated) | inactive | – | – | -8.36% [at 9.23 µM]
C[C@@H]1N[C@H]2N(C1=O)c1ccccc1[C@@]2(O)C[C@@H]1C(=O)N[C@@H](C)c2nc3ccccc3c(=O)n21 | inactive | inactive | – | –
CC(C)O[C@@H]1O[C@H](CO)[C@@H](O)[C@H](O)[C@H]1O | inactive | inactive | – | –
C=C(C(=O)O)C1CCC2(C)CCCC(C)(O)C2C1 (configuration not stated) | inactive | inactive | – | –
CC(C)c1cc(C(=O)N2CC[C@H](NC(=O)C3CC3)C2)n[nH]1 | inactive | inactive | – | –

SMILES | Potency [1] | Potency [2] | activity change, negative = inhibition [1] | activity change, negative = viability loss [2]
CC1=C2C[C@H]3O[C@@]3(C)CCC3O[C@@]3(C)C[C@@]2(O)OC1=O (some centres not stated) | inactive | inactive | – | –
C[C@@H]1O[C@@H](O[C@H]2[C@H](OC(=O)[C@]34CCC(C)(C)C[C@H]3C3=CCC5[C@@]6(C)CC[C@H](O[C@@H]7O[C@H](C(=O)O)[C@@H](O)[C@H](O)[C@H]7O[C@@H]7O[C@H](CO)[C@H](O)[C@H](O)[C@H]7O)[C@@](C)(C=O)C6CC[C@@]5(C)[C@]3(C)C[C@H]4O)O[C@H](C)[C@H](O[C@@H]3O[C@H](C)[C@H](O)[C@H](O)[C@H]3O)[C@@H]2O)[C@H](O)[C@H](O)[C@H]1O[C@@H]1OC[C@@H](O)[C@H](O[C@@H]2O[C@H](CO)[C@@H](O)[C@H](O)[C@H]2O)[C@H]1O (some centres not stated) | – | – | -0.579% [at 12.4 µM] | -94% [at 4.96 µM]
CN(C)C/C=C/C(=O)Nc1cccc(C(=O)Nc2cccc(Nc3ncc(Cl)c(-c4c[nH]c5ccccc45)n3)c2)c1 | inactive | 64.9 nM (active) and 148 nM (active) | – | –
COc1cc2c(cc1OC)N1C(=O)C[C@]34C=CCN5CC[C@@H]2[C@@H](CC3)[C@]514 | inactive | inactive | – | –
N[C@@]1(C(=O)O)CC[C@H]2[C@H](C(=O)O)[C@H]21 | inactive | inactive | – | –
CC(C)(O)CC(CO)NC(=O)CC(O)CC(=O)Cc1ccccc1 (configuration not stated) | inactive | inactive | – | –
CC12CCC(OC3OC(CO)C(O)C(OC4OC(CO)C(O)C(O)C4O)C3O)CC1CCC1C2CCC2(C)/C(=C3/COC(=O)C3)CCC12O (configuration not stated) | inactive | inactive | – | –
C=CC(C)(C)c1[nH]c2cc3c(cc2c1CC1NC(=O)C2CCCN2C1=O)C=CC(C)(C)O3 (configuration not stated) | inactive | inactive | – | –
C/C=C/C(O)C1OC(=O)CC1Nc1ccc(C(=O)O)cc1 (configuration not stated) | inactive | inactive | – | –
C(#Cc1nc2ncccc2nc1OCCN1CCCC1)c1ccccc1 | inactive | 2.58 µM (active) | – | –
Cc1c(NC(=O)c2cc(C(N)=O)nc3cc(F)ccc23)c(C(F)(F)F)nn1Cc1ccc(C#N)cc1 | inactive | inactive | – | –
CC(O)(CC(=O)O)CC(=O)OCc1ccc(O[C@@H]2O[C@H](CO)[C@@H](O)[C@H](O)[C@H]2O)cc1 (some centres not stated) | inactive | inactive | – | –
COc1cc(C2c3cc4c(c(O)c3CC(CO)C2C(=O)O)OCO4)cc(OC)c1O (configuration not stated) | inactive | 2.52 µM (active) | – | –
C=C(CCC1=C(C)[C@H]2[C@H](CC3[C@@H]4CC=C5C[C@@H](O)C[C@@H](O)[C@]5(C)C4[C@H](O)C[C@@]32C)O1)CO[C@@H]1O[C@H](CO)[C@@H](O)[C@H](O)[C@H]1O (some centres not stated) | inactive | 0.483 µM (active) | – | –
C=C1C(=O)OC2C1CCC(=C)C1CC(OC(C)=O)C(=C)C12 (configuration not stated) | inactive | 10.3 µM (active) | – | –
NC1(C(=O)NC(CCO)c2ccc(Cl)cc2)CCN(c2ncnc3[nH]ccc23)CC1 (configuration not stated) | inactive | 0.728 µM (active) | – | –
CC1(C)CCCC2(C)C1C(O)C=C(CO)C2(O)CO (configuration not stated) | inactive | inactive | – | –
OC[C@H]1O[C@@H](Oc2ccccc2)[C@H](O)[C@@H](O)[C@@H]1O | inactive | inactive | – | –
